# Measured values: PubChem BioAssay (Tox21)
# Records with an inconclusive call do not appear. The source holds several records for some structures; these can differ, active in one and inactive in another. The source made the active and inactive calls. Calls follow the shape of the full dose curve.
# Molecular target: Acetylcholinesterase (Homo sapiens) (UniProt P22303)
# Assay: Acetylcholinesterase (AChE) small molecule antagonists: colormetric cell-based qHTS assay (AID 1347395); also: nearly all actives have a fitted effect of over 30% in size; also: potency is read from the fitted curve at half-maximal effect
# Conditions: SH-SY5Y cells AChE activity, colorimetric (Ellman); series mostly up to 115 µM; activity, negative = inhibition: at the top concentration
# In short: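 Colorimetric readout: DTNB quantifies thiocholine from acetylthiocholine hydrolysed by endogenous AChE of SH-SY5Y cells (2,000/well, plated overnight). Compound pretreatment 30 min, substrate incubation 90 min, both 37 C.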
# % is scaled to controls: 0 for no effect and ±100 for the full control effect.
# Chain of Acetylcholinesterase (Homo sapiens) (P22303 whole entry, looked up): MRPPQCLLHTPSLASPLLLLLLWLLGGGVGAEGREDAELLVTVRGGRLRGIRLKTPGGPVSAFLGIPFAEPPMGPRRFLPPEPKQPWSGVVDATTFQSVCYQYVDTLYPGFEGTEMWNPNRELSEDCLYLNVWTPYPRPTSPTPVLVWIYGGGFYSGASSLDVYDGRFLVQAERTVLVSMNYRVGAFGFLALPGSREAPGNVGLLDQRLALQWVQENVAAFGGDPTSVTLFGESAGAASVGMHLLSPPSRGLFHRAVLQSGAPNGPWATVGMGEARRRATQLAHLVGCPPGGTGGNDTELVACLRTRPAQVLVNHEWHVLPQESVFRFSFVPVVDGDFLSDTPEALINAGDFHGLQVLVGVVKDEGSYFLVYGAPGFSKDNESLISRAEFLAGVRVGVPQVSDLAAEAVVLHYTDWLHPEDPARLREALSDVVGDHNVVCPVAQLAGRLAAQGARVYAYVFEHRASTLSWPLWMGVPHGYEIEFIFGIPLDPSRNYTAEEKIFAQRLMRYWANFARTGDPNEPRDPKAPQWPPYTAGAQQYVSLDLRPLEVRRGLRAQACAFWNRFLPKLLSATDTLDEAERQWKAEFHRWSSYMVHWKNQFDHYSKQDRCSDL
Compound,"activity, negative = inhibition",Potency
Cc1ccccc1CCO,2.75% (inactive),–
O=C(O)COc1nn(Cc2ccccc2)c2ccccc12,0.252% [at 52.9 µM] (inactive),–
CCCCCCCCCCCC,-6.95% (inactive),–
C=CC(=O)OCCOC(=O)C=C,-1.41% (inactive),–
CC(C)Oc1ccc2c(=O)c(-c3ccccc3)coc2c1,–,inactive
Fc1ccc(C(c2ccc(F)cc2)N2CCNCC2)cc1,-1.51% [at 52.9 µM] (inactive),–
CCCCOCCOCCOCCCC,0.9% (inactive),–
C=Cc1ccncc1,-0.436% (inactive),–
O=c1[nH]c2ccccc2n1CCCN1CCN(C(c2ccccc2)c2ccccc2)CC1,3.79% [at 52.9 µM] (inactive),–
O=S(O)O,0.406% [at 23.6 µM] (inactive),–
O=C(c1ccc(O)c(O)c1)c1ccc(O)cc1O,5.16% (inactive),–
C=CCSSCCC,1.22% (inactive),–
Clc1ccc2c(c1)Nc1ccccc1S2,2.59% [at 52.9 µM] (inactive),–
Oc1ccc2cc(SSc3ccc4cc(O)ccc4c3)ccc2c1,–,inactive
CC(C)=CCC1C(=O)N(c2ccccc2)N(c2ccccc2)C1=O,1.85% [at 52.9 µM] (inactive),–
C=C(C)[C@@H]1CC=C(C)C(=O)C1,3.07% (inactive),–
NCCOCCN,2.58% (inactive),–
CC(=O)C(C)C,–,inactive
C[Si](C)(C)O[Si](O)(O)O,1.49% (inactive),–
Cc1nnc(C(=O)NC(C)(C)c2nc(C(=O)NCc3ccc(F)cc3)c(O)c(=O)n2C)o1,-8.97% [at 52.9 µM] (inactive),–

Compound,"activity, negative = inhibition",Potency
CCC(N)(CO)CO,-0.377% (inactive),–
CCC(C)(C)C(=O)O[C@H]1C[C@@H](C)C=C2C=C[C@H](C)[C@H](CC[C@@H]3C[C@@H](O)CC(=O)O3)[C@H]21,–,inactive
Cc1cccc(Oc2ccccc2)c1,1.64% (inactive),–
C=CC(=O)OCCC(=O)O,–,82.3 µM (active) and inactive
O=C(Nc1ccc(C(=O)O)c(O)c1)c1ccccc1,2.39% [at 52.9 µM] (inactive),–
Cc1cc2c(OCC(CNC(C)(C)C)OC(=O)c3ccccc3)cccc2[nH]1 (stereo not given),1.53% [at 52.9 µM] (inactive),–
O=C(NO)C1(NS(=O)(=O)c2ccc(Oc3ccc(F)cc3)cc2)CCOCC1,0.467% (inactive),–
CC(C)(c1ccccc1)c1ccccc1,0.8% (inactive),–
CC(=O)CC(=O)Nc1ccccc1C,–,inactive
Cc1cc(O)c2c(c1)C(=O)c1cc(O)cc(O)c1C2=O,–,inactive
CN1Cc2cc(C(=O)N3CCC(C4CCNCC4)CC3)ccc2NC(CC(=O)O)C1=O (stereo not given),-6.72% [at 52.9 µM] (inactive),–
CCCCOC(=O)C(=O)OCCCC,-1.79% (inactive),–
CC/C=C(\C)C=O,-0.495% (inactive),–
O=[N+]([O-])c1ccccc1C(F)(F)F,–,inactive
CN1CCC(=C2c3ccccc3CCc3cccnc32)CC1,-4.48% [at 52.9 µM] (inactive),–
CC1CC(OC(=O)c2ccccc2O)CC(C)(C)C1 (stereo not given),–,inactive
COc1nc(C)nc(NC(=O)NS(=O)(=O)c2ccccc2OCCCl)n1,-4.35% (inactive),–
NS(=O)(=O)c1cc2c(cc1Cl)NCNS2(=O)=O,-3.95% [at 52.9 µM] (inactive),–
C/C(=C1\CCOC(=O)S1)N(C=O)Cc1cnc(C)nc1N,2.29% [at 52.9 µM] (inactive),–
CCCCCCCCCCCO,–,inactive

# Molecular target: Acetylcholinesterase (Homo sapiens) (UniProt P22303)
# Assay: Acetylcholinesterase (AChE) small molecule antagonists: enzyme-based qHTS assay (AID 1347397); also: nearly all actives have a fitted effect of over 55% in size
# Conditions: Potency: AChE enzyme activity inhibition; outcome: AChE enzyme activity inhibition; series mostly up to 115 µM; activity change, negative = inhibition: at the top concentration
# In short: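 Absorbance-based detection of thiocholine with DTNB served as the read-out. Recombinant human AChE was exposed to compound for 30 min at RT before a 10 min RT incubation with acetylthiocholine.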
Compound,"activity change, negative = inhibition",Potency
Cc1ccccc1CCO,0.974% (inactive),–
O=C(O)COc1nn(Cc2ccccc2)c2ccccc12,-2.02% [at 53 µM] (inactive),–
CCCCCCCCCCCC,2.2% (inactive),–
C=CC(=O)OCCOC(=O)C=C,0.756% (inactive),–
CC(C)Oc1ccc2c(=O)c(-c3ccccc3)coc2c1,–,inactive
Fc1ccc(C(c2ccc(F)cc2)N2CCNCC2)cc1,-0.548% [at 53 µM] (inactive),–
CCCCOCCOCCOCCCC,-0.0383% (inactive),–
C=Cc1ccncc1,0.0197% (inactive),–
O=c1[nH]c2ccccc2n1CCCN1CCN(C(c2ccccc2)c2ccccc2)CC1,1.08% [at 53 µM] (inactive),–
O=S(O)O,-0.777% [at 23.6 µM] (inactive),–
O=C(c1ccc(O)c(O)c1)c1ccc(O)cc1O,3.2% (inactive),–
C=CCSSCCC,1.36% (inactive),–
Clc1ccc2c(c1)Nc1ccccc1S2,0.27% [at 53 µM] (inactive),–
Oc1ccc2cc(SSc3ccc4cc(O)ccc4c3)ccc2c1,–,inactive
CC(C)=CCC1C(=O)N(c2ccccc2)N(c2ccccc2)C1=O,0.135% [at 53 µM] (inactive),–
C=C(C)[C@@H]1CC=C(C)C(=O)C1,0% (inactive),–
NCCOCCN,-0.0378% (inactive),–
CC(=O)C(C)C,–,inactive
C[Si](C)(C)O[Si](O)(O)O,2.25% (inactive),–
Cc1nnc(C(=O)NC(C)(C)c2nc(C(=O)NCc3ccc(F)cc3)c(O)c(=O)n2C)o1,0.426% [at 53 µM] (inactive),–

Compound,"activity change, negative = inhibition",Potency
CCC(N)(CO)CO,0.409% (inactive),–
CCC(C)(C)C(=O)O[C@H]1C[C@@H](C)C=C2C=C[C@H](C)[C@H](CC[C@@H]3C[C@@H](O)CC(=O)O3)[C@H]21,–,inactive
Cc1cccc(Oc2ccccc2)c1,1.49% (inactive),–
C=CC(=O)OCCC(=O)O,–,inactive
O=C(Nc1ccc(C(=O)O)c(O)c1)c1ccccc1,-13.7% [at 53 µM] (inactive),–
Cc1cc2c(OCC(CNC(C)(C)C)OC(=O)c3ccccc3)cccc2[nH]1 (stereo not given),-0.978% [at 53 µM] (inactive),–
O=C(NO)C1(NS(=O)(=O)c2ccc(Oc3ccc(F)cc3)cc2)CCOCC1,-0.263% (inactive),–
CC(C)(c1ccccc1)c1ccccc1,1.9% (inactive),–
CC(=O)CC(=O)Nc1ccccc1C,–,inactive
Cc1cc(O)c2c(c1)C(=O)c1cc(O)cc(O)c1C2=O,–,inactive
CN1Cc2cc(C(=O)N3CCC(C4CCNCC4)CC3)ccc2NC(CC(=O)O)C1=O (stereo not given),-0.348% [at 53 µM] (inactive),–
CCCCOC(=O)C(=O)OCCCC,-1.13% (inactive),–
CC/C=C(\C)C=O,1.5% (inactive),–
O=[N+]([O-])c1ccccc1C(F)(F)F,–,inactive
CN1CCC(=C2c3ccccc3CCc3cccnc32)CC1,-1.52% [at 53 µM] (inactive),–
CC1CC(OC(=O)c2ccccc2O)CC(C)(C)C1 (stereo not given),–,inactive
COc1nc(C)nc(NC(=O)NS(=O)(=O)c2ccccc2OCCCl)n1,-0.0103% (inactive),–
NS(=O)(=O)c1cc2c(cc1Cl)NCNS2(=O)=O,–,inactive
C/C(=C1\CCOC(=O)S1)N(C=O)Cc1cnc(C)nc1N,0.74% [at 53 µM] (inactive),–
CCCCCCCCCCCO,–,inactive
